Tests used:
Assay in all cases: PBM binding z-score (relative to random genomic background probes); higher = stronger binding; sequences stand for … in GC…GCGATTGACAGCGTAGAATGAAGG
[1] = system: RARb homodimer (NR concentration 270 nM)
Summary of the method: (§1)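 Binding z-scores were set against random background probes. The data came from custom Agilent 4×180K protein-binding microarrays carrying double-stranded probes with 34-nt variable regions, incubated 1 h with ligand-free nuclear receptor dimers. Partner-specific antibodies detected binding, and scanned fluorescence was regression-normalized.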

[2] = system: RARg:RXRa (NR concentration 270 nM, RXRa partner concentration 90 nM)
Summary of the method: as §1

[3] = system: RARg homodimer (NR concentration 270 nM)
Summary of the method: as §1

[4] = system: RXRa DBDmut IVT, anti-RXR (DBD mutation: RXRa K156A/R161A, NR concentration 90 nM)
Summary of the method: as §1

[5] = system: RXRa homodimer (NR concentration 180 nM)
Summary of the method: as §1

[6] = system: THRa:RXRa (NR concentration 90 nM, RXRa partner concentration 90 nM)
Summary of the method: as §1

[7] = system: THRa homodimer (NR concentration 90 nM)
Summary of the method: as §1

[8] = system: VDR:RXRa (NR concentration 270 nM, RXRa partner concentration 90 nM)
Summary of the method: as §1

[9] = system: VDR homodimer (NR concentration 270 nM)
Summary of the method: as §1

| Sequence | PBM binding z-score [1] | PBM binding z-score [2] | PBM binding z-score [3] | PBM binding z-score [4] | PBM binding z-score [5] | PBM binding z-score [6] | PBM binding z-score [7] | PBM binding z-score [8] | PBM binding z-score [9] |
| --- | --- | --- | --- | --- | --- | --- | --- | --- | --- |
| GGAACGAGGGCATAGTTGATAGCATCTGTCGACG | 0.536 | 0.949 | 1.22 | 2.25 | 1.02 | 0.72 | -0.185 | 0.655 | 1.18 |
| ACACACAGGTGAGTGAAGGTAACTCAGCTGGACG | -0.00486 | 0.394 | 0.59 | -0.0875 | 0.549 | 1.57 | -0.409 | -0.0221 | -0.0907 |
| TCATGTAGATCAAAGGTTAAGAAAGCCGAAGCCT | 1.55 | 1.96 | 0.89 | 1.08 | 3.55 | 1.37 | -0.229 | 1.66 | -0.0577 |
| AGATCGAGGGCACGCTGAGTTGATAGCAGAGTAG | 0.796 | 1.71 | 1.86 | 1.57 | 0.933 | 1.63 | -0.107 | 1.85 | 1.65 |
| CCTGCTAGGTCAATGGTCCGCTAAAGCAGCTCGC | 2.71 | 3.34 | 3.91 | 1.71 | 1.57 | 2.19 | 0.549 | 0.759 | -0.203 |
| AATACAGGGTCACTAGGCTAGAGTAGGTACGAAT | 3.33 | 4.95 | 5.26 | 2.71 | 5.52 | 3.35 | 1.23 | 4.05 | 2.2 |
| TCATATAGGTAAATGCCAGGTGAAAGTCCGATCT | 0.815 | 0.611 | 0.433 | 1.64 | 0.912 | 2.02 | 1.33 | 1.12 | 0.435 |
| TGAGTGAGGTTATAAGATCAGGGAACGTTGCAAA | 0.44 | 1.43 | 1.12 | 0.109 | 1.88 | 1.59 | 0.117 | 0.806 | 0.655 |
| CGTCCAAGGTCAATGCTAGGTCAGTTAAAGCATT | 5.03 | 7.56 | 6.8 | 3.49 | 5.03 | 4.67 | 2.9 | 5.01 | 3.2 |
| ACTTACGGGTCAACGATGTTATAGCACGCGTATA | 3.01 | 5.25 | 5 | 2.19 | 5.56 | 2.76 | 0.387 | 4.93 | 1.21 |
| CCTAGTTGGTCAGGAGGTCACACAACGGATATGA | 4.4 | 5.09 | 4.4 | 0.815 | 4.82 | 3.56 | 2.25 | 3.97 | 2.5 |
| AATACAGGGTCATCGTAGGCCAGAGTTCGCACAG | 3.88 | 5.67 | 5.21 | 3.68 | 6.43 | 4.77 | 1.65 | 5.79 | 5.37 |
| CGAGACAGGTGAAAGGTAACTCAGTCTGGTACGC | 0.817 | 1.2 | 0.702 | -0.262 | 2.11 | 0.861 | -0.303 | 0.633 | -0.342 |
| ATATGTAGGTTATCGGATCATTCAGTTTGCGCAT | 0.853 | 0.837 | 0.866 | 0.702 | 1.12 | 0.794 | 0.624 | 1.58 | 0.764 |
| CGAACGAGGGCATGAGTTGCTAGCAAATGCCGAT | 0.64 | 1.05 | 1.42 | 2.17 | 0.709 | 1.11 | -0.232 | 0.671 | 1.05 |
| GCTTGTAGATCAAGCTTAAGAAAGACTAAGCTAA | -1.31 | -0.516 | -0.459 | -0.635 | -0.645 | -0.583 | -1.48 | -0.459 | -0.457 |
| ACTATTAGTTGGGACGAGGGCAACCGATAGGTTG | 1.37 | 0.644 | 0.82 | 0.0733 | 0.516 | 1.64 | 0.629 | 0.564 | 1.12 |
| CCGACTGGGGCAAGGTTACCATCACGCACAGCCA | 1.61 | 1.08 | 1.33 | -0.402 | 1.18 | 1.22 | 0.274 | -0.00962 | -0.0347 |
| AGTCAAAGTACAGGACGAGGTAACGTAAAGCACG | 0.274 | 0.526 | 0.919 | -0.155 | 0.598 | 1.39 | 0.878 | -0.143 | -0.0315 |
| GCTTGGAGGACAAGGTCAGAGCTTTGTCCGTAGA | 3.25 | 3.03 | 3.61 | 0.782 | 2.37 | 3.02 | 1.46 | 1.41 | 0.256 |
| GGAACGAGGGCATTCGGGTTGATAGCATGGCGAT | 0.654 | 1.05 | 1.55 | 3.18 | 0.826 | 2.68 | 0.0871 | 4.61 | 4.11 |
| GCTTGTAGATCAAGGTTAAGACAGACTAAGCTAA | 0.562 | 0.461 | 0.497 | -0.0408 | 0.989 | 1.27 | -0.0509 | 0.166 | 0.0668 |
| CGTCCAAGGTCAGCAGGTCAATGAAAGCGACGTG | 5.24 | 6.59 | 6.73 | 2.62 | 5.64 | 4.03 | 2.46 | 4.68 | 2.23 |
| AATACAGGGTCATCGTAGGCCAGACTACGCACAG | 2.36 | 5.54 | 5.13 | 3.61 | 6.23 | 4.74 | 1.68 | 5.11 | 2.65 |
| CAAACTATGTCAAGAGGTCAAAGTCCGCTTCCCG | 4.59 | 5.95 | 5.29 | 2.09 | 6.87 | 3.65 | 1.79 | 5.15 | 4.22 |
| GCATATAGGTACTACAAGGTGAAAGTCCGATTGT | 0.507 | 0.382 | 0.475 | 0.291 | 0.615 | 3.49 | 0.882 | 0.143 | 0.179 |

| Sequence | PBM binding z-score [1] | PBM binding z-score [2] | PBM binding z-score [3] | PBM binding z-score [4] | PBM binding z-score [5] | PBM binding z-score [6] | PBM binding z-score [7] | PBM binding z-score [8] | PBM binding z-score [9] |
| --- | --- | --- | --- | --- | --- | --- | --- | --- | --- |
| TATACAGGGTCCAAGGCCAGAGTACGAATGTCGA | 1.18 | 0.986 | 1.15 | 1.17 | 0.823 | 0.402 | 0.398 | 0.821 | 2.03 |
| GCTTACGGGTCAATGGTTATAGCATGAATAGAAT | 2.28 | 4.02 | 3.9 | 1.65 | 4.17 | 1.87 | -0.17 |  | 0.787 |
| CCTACTGGGCCAAAAAGGTCATAGATGCCGATAA | 4.35 | 4.63 | 4.54 | 0.263 | 5.22 | 3.08 | 0.589 | 4.4 | 2 |
| ATCGGAAGGTCGACGAGGTGAGTATACACCGTTT | 1.95 | 2.32 | 2.65 | 0.311 | 2.37 | 3.04 | 0.579 | 3.87 | 0.813 |
| CTACCAAGGTGAACAAGGTCGTTGGTTACTATTC | 2.16 | 1.79 | 1.29 | 1.28 | 1.87 | 3.19 | 1.81 | 5.92 | 3.03 |
| CTACCAAGGGGAACAAGGTCGTTGATTACTATTC | 1.09 | 0.406 | 0.334 | 0.885 | 0.759 | 1.76 | 1 | 3.86 | 2 |
| CGAACGAGGGCATGAGTTGATAGCTAATGCCGAT | 0.599 | 1.51 | 1.52 | 2.15 | 0.984 | 1.25 | -0.207 | 1.37 | 1.67 |
| AGTCAAAGTTCATTAGGTAACGTAAGATTCAGCT | 3.87 | 5.26 | 5.92 | 4.97 | 4.52 | 2.59 | 0.801 |  | 5.43 |
| GCGACCGGGGCATCAGCAGGTTACCATAACTTAA | 1.37 | 2.27 | 1.64 | -0.302 | 0.943 | 1.61 | 0.295 | 0.435 | -0.185 |
| CCGACTGGGGCAGAAAGGTTCCCATACCATCCGG | 0.053 | -0.0575 | 0.0675 | -1.16 | -0.265 | -0.504 | -0.737 | -0.573 | -0.826 |
| TCATATAGGTAAGAGGTGAAAGTCGGTGTGGTAA | 1.34 | 1.19 | 0.66 | 1.84 | 1.99 | 1.69 | 0.894 | 1.33 | 0.13 |
| CGAACTTGGTCAGAACAGGACAGTGAAGGATGAT | 0.311 | 0.432 | 0.829 | -0.105 | 0.172 | 1.09 | -0.102 | -0.145 | -0.116 |
| GATACAGGGTCAGGGCCAGAGTACGCGTATTGAT | 3.15 | 4.29 | 4.19 | 0.901 | 4.15 | 2.89 | 0.838 | 3.14 | 1.2 |
| ATCTCTAGGTAAAGTTTAGTGAAAGATCGATAGA | 0.401 | 0.251 | 0.558 | 0.303 | 0.0525 | 0.362 | 0.126 | 0.28 | 0.236 |
| CCTTACGGGTCACGAGCTTATAGCACGACGAGCG | 3.08 | 5.67 | 5.35 | 1.94 | 6.23 | 3.07 | 0.145 | 3.95 | 0.809 |
| GGATCGAGGGCATTCGAGTTGATAGCATGGCGAT | 0.818 | 1.07 | 1.25 | 3.06 | 0.598 | 3.39 | -0.117 | 3.52 | 3.49 |
| GGTAGTTGGTCAGTAAAAGGTCACACACCGGTCG | 5.4 | 5.49 | 4.84 | -0.0829 | 5.45 | 3.72 | 2.3 | 4.11 | 2.2 |
| CCGACTGGGGCAGAAAGGTTATCATACCATCCGG | 1.91 | 1.48 | 1 | -0.376 | 1.67 | 0.759 | -0.293 | 0.932 | -0.196 |
| CGAACTAGGTCATTGACAGGACAGTGCATAGTAA | 2.87 | 4.65 | 4.3 | 2.22 | 2.43 | 2.85 | 0.816 | 2.5 | 1.86 |
| AGAATGAGGATATACGTAGATCAGGGAAGAAAGT | -0.46 | 0.0404 | 0.424 | -0.474 | -0.0531 | 0.415 | -0.039 | -0.427 | -0.0995 |
| CCTACTGGGCCAAAAGGGTCATTGATGCCGATAA | 3.22 | 3.29 | 2.71 | 0.103 | 3.26 | 2.17 | -0.01 | 4.44 | 2.72 |
| TATCCTAGGTCATTCAGGGGCCAGTATAGAAAGC | 3.68 | 6.44 | 4.99 | 2.55 | 3.59 | 3.76 | 1.57 | 3.57 | 2.01 |
| CAAACTAGGTCACGAAAGGTCAGAGTCGAATGAC | 5.65 | 7.33 | 7.81 | 2.37 | 7.38 | 4.84 | 2.26 |  | 2.55 |
| ACTATTGGTTGACTTAGGGCAACCGATACGACGC | 0.788 | 0.838 | 0.894 | 0.419 | 0.479 | 1.66 | 0.213 | 0.175 | -0.0545 |
| CAGCCTAGGTCAGGGCTAGTATAGGAGGAACGTT | 2.38 | 2.93 | 3.76 | -0.422 | 1.49 | 1.82 | 0.321 | -0.00307 | -0.179 |
| CAAACTAGGTCACCGGAAGGTCAGAGTCCGCATG | 5.45 | 7.9 | 7.02 | 1.63 | 5.06 | 4.19 | 2.73 | 4.86 | 2.14 |
